Compound activity from PubChem.
JMJD2C inh: human JMJD2C demethylase inhibition; GST-JMJD2C(1-420) H3K9me3 demethylation, DELFIA europium; Q9H3R0; inhibition, % at 2.35 µM; 0.069% of 330,000 active;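 active means more than half of a compound's replicate wells show inhibition beyond 50%, single wells judged on their own value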;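 further: signal counts dimethyl H3K9 product captured on neutravidin plate; 0% = median of DMSO wells and 100% = 0.3 times that DMSO median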
Target sequence (Q9H3R0 1-420 limits assumed): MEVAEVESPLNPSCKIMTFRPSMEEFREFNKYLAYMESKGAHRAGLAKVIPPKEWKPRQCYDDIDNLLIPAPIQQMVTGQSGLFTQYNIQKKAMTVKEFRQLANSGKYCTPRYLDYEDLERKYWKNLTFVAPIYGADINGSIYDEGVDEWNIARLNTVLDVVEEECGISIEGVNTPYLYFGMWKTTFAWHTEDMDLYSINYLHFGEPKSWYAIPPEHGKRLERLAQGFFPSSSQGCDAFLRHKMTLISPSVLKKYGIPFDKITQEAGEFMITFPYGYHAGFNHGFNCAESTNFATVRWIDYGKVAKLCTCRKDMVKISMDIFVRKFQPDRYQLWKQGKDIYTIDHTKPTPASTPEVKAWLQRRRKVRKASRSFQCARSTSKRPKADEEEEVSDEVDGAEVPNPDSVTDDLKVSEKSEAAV
AGP1 TOR yeast: yeast TOR pathway AGP1-GFP modulation; S. cerevisiae AGP1-GFP multiplex flow cytometry, 3 h; GFP as percent of DMSO wells; GFP response vs DMSO, % at 10 µM; 0.02% of 320,000 active; AID 2066;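 active means GFP response relative to DMSO above a set limit, near screen average plus 3 SD, cut at about 150% in these data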;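 further: median GFP channel fluorescence of the gated AGP1 strain per well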
MEP2 TOR yeast: modulators of TOR pathway MEP2-GFP in S. cerevisiae; 0.51% of 330,000 active; GFP response vs DMSO, % at 10 µM; S. cerevisiae MEP2-GFP strain, flow cytometry GFP, 3 h; 100% = DMSO control level;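 active means GFP response versus DMSO above a set limit, roughly screen mean plus 3 SD, cut at about 180% in these data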;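 further: median GFP fluorescence of the barcode-gated MEP2-GFP cells per well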
LAP4-GFP MLPCN: modulators of TOR pathway LAP4-GFP in S. cerevisiae. S. cerevisiae LAP4-GFP multiplex, flow cytometry GFP, 3 h; median GFP as percent of DMSO wells. GFP response vs DMSO, % at 10 µM. 0.34% of 320,000 active;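 active means GFP response vs DMSO above a set limit, about the screen mean plus 3 SD, cut at about 150% in these data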
RPL19A TOR yeast: alters RPL19A-GFP fluorescence in TOR pathway yeast screen. S. cerevisiae RPL19A-GFP strain, flow cytometry, 3 h; hits give low values. percent response vs DMSO, % at 10 µM. 0.3% of 330,000 active;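 active means percent response vs DMSO below 50%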;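 further: median channel GFP fluorescence of the barcoded RPL19A-GFP strain; ratio of sample median GFP to plate DMSO average so 100% = DMSO; lower means less RPL19A-GFP as with rapamycin TOR inhibition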
CIT2-GFP yeast: alters CIT2-GFP fluorescence in TOR pathway yeast screen | S. cerevisiae CIT2-GFP strain, flow cytometry, 3 h; 100 means same as DMSO wells | GFP response vs DMSO, % at 10 µM | 0.065% of 320,000 active | AID 2029;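 active means GFP response relative to DMSO above a set limit, near the screen mean plus 3 SD, cut at about 150% in these data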;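 further: ratio of well median GFP fluorescence to mean of DMSO wells on the plate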
LAP4 cherry2: second confirmation of modulators of TOR reporter LAP4-GFP in yeast | S. cerevisiae LAP4-GFP strain, flow cytometry GFP, 3 h | shares compounds with LAP4-GFP MLPCN | AID 2621 | GFP response vs DMSO, % at 10 µM | 20% of 590 active;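 active means GFP signal as percent of the solvent control above about 150%, meaning raised reporter expression, limit read from the data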;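 further: ratio of well median GFP fluorescence to plate DMSO mean so 100% = DMSO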
MEP2-GFP pick2: yeast MEP2-GFP modulation, second cherry pick | shares compounds with LAP4-GFP MLPCN | S. cerevisiae MEP2-GFP strain, flow cytometry GFP, 3 h | GFP response vs DMSO, % at 10 µM | 10% of 590 active | AID 2622;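 active means GFP signal above 150% of the solvent control wells, that is a rise of more than half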;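 further: median channel GFP fluorescence of all gated yeast cells per well; ratio of median GFP to plate DMSO average so 100% = DMSO level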
RPL19A GFP CP2: reconfirmed modulator of RPL19A-GFP TOR reporter in yeast; shares compounds with LAP4-GFP MLPCN; S. cerevisiae RPL19A-GFP strain, flow cytometry GFP, 3 h; hits give low values; 100% means same as DMSO wells; GFP response vs DMSO, % at 10 µM; 3% of 590 active; AID 2623;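 active means under 65% GFP response relative to DMSO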;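 further: median GFP channel fluorescence per well over the all cells gate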
CIT2-GFP pick2: reconfirmed modulator of CIT2-GFP TOR reporter in yeast | shares compounds with LAP4-GFP MLPCN | S. cerevisiae CIT2-GFP strain, flow cytometry GFP, 3 h; DMSO control wells read 100% | GFP response vs DMSO, % at 10 µM | 8% of 590 active;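 active means GFP response vs DMSO above about 150%, limit read from the data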;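 further: median green fluorescence per well over all gated yeast cells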
AGP1 GFP CP2: second confirmation of modulators of TOR reporter AGP1-GFP in yeast | AID 2643 | 590 tested, under 10 active | shares compounds with LAP4-GFP MLPCN | percent response vs DMSO, % at 10 µM | S. cerevisiae AGP1-GFP strain, flow cytometry GFP, 3 h;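 active means over 150 percent of DMSO response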;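 further: median GFP channel fluorescence over all cells without mother daughter split; sample median GFP divided by mean DMSO control so 100% equals DMSO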
s288c autofluor: compound is autofluorescent in yeast s288c cells. shares compounds with LAP4-GFP MLPCN. S. cerevisiae s288c, 520 nm autofluorescence, flow cytometry, 3 h; hits give high values; zero means same as solvent-only cells. fluorescence change (kMESF span) at 33 µM. 610 tested, under 10 active. AID 2757;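 active means fluorescence span over the dose series, or activity score, above about 33, limit read from the data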
s288c autofl DR: TOR screen hit shows autofluorescence in yeast s288c. fluorescence change (span) at 33 µM. 110 tested, under 10 active. S. cerevisiae s288c parental, compound autofluorescence, flow cytometry, 3 h. AID 488829. shares compounds with LAP4-GFP MLPCN;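 active means fluorescence change span, or the activity score built from it, above 25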
TORC1 bypass: compounds blocking wildtype yeast growth but not TORC1 bypass cells; S. cerevisiae BY4741 spot growth rating, 48-72 h; hits give low values; AID 504456; growth rating (0-3) at 30 µM; shares compounds with LAP4-GFP MLPCN; 120 tested, under 10 active;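 active means growth rating at most 1 for wild type yeast while the TORC1 bypass strain still grows fully, rated 3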
Active calls of the source: *. The list is not random: actives were taken first. Their share in the collection is about 0.97%.

Screening Brc1ccc(Oc2nsnc2N2CCOCC2)cc1 returned JMJD2C inh -0.9, AGP1 TOR yeast 26.9, MEP2 TOR yeast 180.0*, LAP4-GFP MLPCN 95.2, RPL19A TOR yeast 99.6, CIT2-GFP yeast 82.4, LAP4 cherry2 96.2, MEP2-GFP pick2 103.1, RPL19A GFP CP2 101.7, CIT2-GFP pick2 104.3 and AGP1 GFP CP2 97.2.
O=S(=O)(c1ccccc1)N1N=C(c2cccs2)CC1c1cccc(O)c1 (centres undefined) was read as JMJD2C inh -0.1, AGP1 TOR yeast 108.5, MEP2 TOR yeast 127.8, LAP4-GFP MLPCN 99.1, RPL19A TOR yeast 107.9, CIT2-GFP yeast 156.7*, LAP4 cherry2 99.2, MEP2-GFP pick2 96.1, RPL19A GFP CP2 98.9, CIT2-GFP pick2 107.1 and AGP1 GFP CP2 100.7.
For CCN(CC)c1ccc(/C=C2\C(=O)c3ccc(C(=O)O)cc3C2=O)cc1 the results were JMJD2C inh 8.2, AGP1 TOR yeast 116.2, MEP2 TOR yeast 323.2*, LAP4-GFP MLPCN 234.8*, RPL19A TOR yeast 114.9, CIT2-GFP yeast 227.5*, LAP4 cherry2 276.6*, MEP2-GFP pick2 391.3*, RPL19A GFP CP2 120.9, CIT2-GFP pick2 262.8*, AGP1 GFP CP2 106.2 and s288c autofluor 8.92.
For CC(C)(C)c1ccc(-c2cnco2)cc1 the results were JMJD2C inh -31.5, AGP1 TOR yeast inconclusive, MEP2 TOR yeast inconclusive, LAP4-GFP MLPCN 91.6, RPL19A TOR yeast 64.1, CIT2-GFP yeast 86.8, LAP4 cherry2 96.2, MEP2-GFP pick2 101.3, RPL19A GFP CP2 96.5, CIT2-GFP pick2 100.1 and AGP1 GFP CP2 100.0.
`OCc1ccccc1CNCc1ccccc1` gave JMJD2C inh -6.6, AGP1 TOR yeast 105.5, MEP2 TOR yeast 102.7, LAP4-GFP MLPCN 99.5, RPL19A TOR yeast 100.6 and CIT2-GFP yeast 102.2.
Cc1c(C)n(CC(O)CN2CCOCC2)c2ccccc12 (centres undefined) was read as JMJD2C inh 2.5, AGP1 TOR yeast 118.8, MEP2 TOR yeast 114.4, LAP4-GFP MLPCN 110.8, RPL19A TOR yeast 109.8 and CIT2-GFP yeast 113.8.
`CCOC(=O)c1ccccc1NC(=O)CSc1nc2[nH]ncc2c(=O)[nH]1` gave JMJD2C inh -2.4, AGP1 TOR yeast 91.1, MEP2 TOR yeast 93.9, LAP4-GFP MLPCN 96.9, RPL19A TOR yeast 90.4 and CIT2-GFP yeast 90.2.
`O=C1C(Cl)=C(N2CCN(Cc3ccccc3)CC2)C(=O)N1c1ccccc1` gave JMJD2C inh 15.5, AGP1 TOR yeast 95.7, MEP2 TOR yeast 98.2, LAP4-GFP MLPCN 90.2, RPL19A TOR yeast 94.2, CIT2-GFP yeast 94.4 and s288c autofluor -0.1.
Screening Cc1cc(Nc2cccc(Cl)c2)nc(NCc2ccccc2)n1 returned JMJD2C inh -10.4, AGP1 TOR yeast 97.5, MEP2 TOR yeast 98.5, LAP4-GFP MLPCN 95.7, RPL19A TOR yeast 102.0 and CIT2-GFP yeast 99.5.
For Cc1cc2ccccn2c1C(=O)c1ccc([N+](=O)[O-])o1 the results were JMJD2C inh 1.9, AGP1 TOR yeast 97.5, MEP2 TOR yeast 100.7, LAP4-GFP MLPCN 218.3*, RPL19A TOR yeast 83.8, CIT2-GFP yeast 121.3 and s288c autofluor 17.6.
`Cc1cccc(Nc2nc(-c3cccs3)cs2)n1` gave JMJD2C inh -1.2, AGP1 TOR yeast 101.5, MEP2 TOR yeast 97.6, LAP4-GFP MLPCN 132.6, RPL19A TOR yeast 90.1 and CIT2-GFP yeast 105.7.
CC(=O)CC(c1ccc([N+](=O)[O-])cc1)c1c(O)c2ccccc2oc1=O (centres undefined) was read as JMJD2C inh 16.0, AGP1 TOR yeast 99.9, MEP2 TOR yeast 97.3, LAP4-GFP MLPCN 97.8, RPL19A TOR yeast 104.6 and CIT2-GFP yeast 90.7.
For Oc1c(I)cc(I)c2cccnc12 the results were JMJD2C inh -19.5, AGP1 TOR yeast 96.3, MEP2 TOR yeast 110.7, LAP4-GFP MLPCN 237.8*, RPL19A TOR yeast 100.1, CIT2-GFP yeast 147.6, LAP4 cherry2 167.3*, MEP2-GFP pick2 146.7, RPL19A GFP CP2 82.2, CIT2-GFP pick2 112.6, AGP1 GFP CP2 94.2, s288c autofluor 1.21, s288c autofl DR 0.9 and TORC1 bypass 3.
O=C(COc1ccc(F)cc1Cl)Nc1nc(-c2ccccn2)cs1 was read as JMJD2C inh 4.8, AGP1 TOR yeast 97.7, MEP2 TOR yeast 109.0, LAP4-GFP MLPCN 171.0*, RPL19A TOR yeast 91.7, CIT2-GFP yeast 86.7, s288c autofluor 0.1, s288c autofl DR 0.08 and TORC1 bypass 3.
`COc1ccc(S(=O)(=O)N2c3ccccc3NC(=O)CC2C)cc1` (centres undefined) gave JMJD2C inh 8.8, AGP1 TOR yeast 113.0, MEP2 TOR yeast 100.6, LAP4-GFP MLPCN 116.5, RPL19A TOR yeast 90.6 and CIT2-GFP yeast 148.7.
